In PubChem BioAssay AID1490 (National Center for Advancing Translational Sciences (NCATS), 2009):
Hit rate of the full screen: of about 310,000 compounds, about 11,000 (3.5%) were called active. Another 4% or so got no clear call; they are omitted. Calls come from the whole dose curve; as a rule, active = well fitted inhibition curve with a large enough effect; inconclusive = small, poorly fitted or top-dose-only effect, or another doubt; inactive = no such curve, though single readings can be large or run the other way. Many of the other results were omitted from the sample, so actives are more common in it than they were.

Target: 4'-phosphopantetheinyl transferase ffp (Bacillus subtilis) (UniProt Q9F4F7)
Experiment: qHTS Assay for Inhibitors of Bacillus subtilis Sfp phosphopantetheinyl transferase (PPTase);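 note: the enzyme is Sfp with the accession as filed and its product quenches rhodamine fluorescence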;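 for largest response in the series, negative = inhibition: 0% = enzyme reaction without inhibitor and -100% = no enzyme wells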
Conditions: Biochemical Sfp PPTase activity
Method in brief: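 Compounds were incubated with enzyme (final 15 nM) for 15 min at room temperature before substrate addition started the reaction. Fluorescence at 525 nm excitation, 598 nm emission was recorded immediately and after 30 minutes.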
Potency is the fitted concentration of half-maximal effect.

SMILES	largest response in the series, negative = inhibition	Potency
COc1ccc(NC(=O)c2cc(-c3cc(OC)c(OC)c(OC)c3)nc3ccccc23)c(OC)c1	1.5% (inactive)	
O=S(=O)(Cc1nnnn1-c1ccc(Br)cc1)c1ccc(F)cc1	6.04% (inactive)	
CCOc1cc2[nH]c(=O)n(Cc3ccc(C(=O)NCCCN4CCCC4=O)cc3)c(=O)c2cc1OCC	9.7% (inactive)	
Cc1ccc(S(=O)(=O)N(Cc2ccccc2)c2ccccn2)cc1[N+](=O)[O-]	11.4% (inactive)	
CC1CN(CCCOc2ccccc2-c2ccccc2)CC(C)O1 (stereo not given)		56.2 µM (active)
O=C(O)C1CC=CCC1C(=O)Nc1ccccc1C(=O)N1CCN(c2ccccc2)CC1 (stereo not given)	22.9% (inactive)	
COc1ccccc1-c1nnc(NC(=O)c2ccc3ncsc3c2)o1		79.4 µM (active)
CCOc1ccc(S(=O)(=O)Nc2ccc(OC)nc2)cc1	11.7% (inactive)	
O=S(=O)(NCCNS(=O)(=O)c1ccccc1)c1ccccc1	14.7% (inactive)	
N#CC1(NC(=O)COC(=O)CCN=C2NS(=O)(=O)c3ccccc32)CCCCC1	8.87% (inactive)	
O=C(Nc1cccc(-c2nc3ccccc3[nH]2)c1)c1ccc(C(=O)Nc2cccc(-c3nc4ccccc4[nH]3)c2)cc1	-19.4% (inactive)	
COC(=O)CNC(c1ccccc1Cl)c1cc(Br)ccc1NC(=O)CCN1CCOCC1 (stereo not given)		56.2 µM (active)
CCN(CC)/[N+]([O-])=N/Oc1cc(O/[N+]([O-])=N/N2CCCC2CO)c([N+](=O)[O-])cc1[N+](=O)[O-] (stereo not given)	-6.67% (inactive)	
O=C(c1cnc(Cl)c(Cl)c1)N1CCN(S(=O)(=O)c2ccc(F)cc2)CC1	-5.59% (inactive)	
Cc1nc2cc(C(F)(F)F)ccc2n1CCNc1nc(-c2cc(Cl)c(N)c(Cl)c2)cs1	9.07% (inactive)	
N#Cc1ccccc1NC(=O)c1ccc2c(c1)OCO2	20.2% (inactive)	
Cc1cccc(N2C(=O)c3ccc(C(=O)Nc4cccc(C(=O)O)c4)cc3C2=O)c1	8.86% (inactive)	
COc1ccc(C(=O)CSc2n[nH]c(N)n2)cc1		56.2 µM (active)
CC(CC(=O)N1CCN(c2ccccc2)CC1)S(=O)(=O)c1ccc2c(c1)NC(=O)CS2 (stereo not given)	13.4% (inactive)	
O=C(Nc1ccccc1)Nc1ccc(C(F)(F)F)cn1	11.2% (inactive)	
CCCCNC(=O)c1ccccc1NC(=O)c1ccccc1N(C)S(C)(=O)=O		50.1 µM (active)
CCn1cc(C(=O)NCCCN2CCCCCC2)c(=O)c2cc(S(=O)(=O)N3CCc4ccccc4C3)ccc21		89.1 µM (active)
Cc1ccc(CSCCNC(=O)CN(c2ccc(F)cc2)S(C)(=O)=O)cc1	7.19% (inactive)	
O=C(Nc1ccc(-n2cccn2)cc1)C1CCN(Cc2ccsc2)CC1	-0.783% (inactive)	

SMILES	largest response in the series, negative = inhibition	Potency
CCOCCCNC(=S)Nc1ccc2nc(N3CCN(CC)CC3)cc(C)c2c1	10.7% (inactive)	
Cn1c(SCC(=O)c2ccc(F)cc2)nnc1-c1ccccn1	-4.04% (inactive)	
Cc1nnnn1/C(=C\c1ccccc1)C(=O)OCC(=O)N1CC2(C)CC1CC(C)(C)C2 (stereo not given)		50.1 µM (active)
CCOC(=O)c1ccc(-c2ccc(C(=O)Nc3cccnc3)o2)cc1		44.7 µM (active)
COc1ccccc1N1CCN(/N=C/c2ccc(O)cc2O)CC1	-7.55% (inactive)	
N#C/C(=C/c1ccc(N2CCOCC2)o1)C(=O)N1CCOCC1		56.2 µM (active)
CN(C)C(=O)c1ccc(NC(=O)c2ccccc2-c2ccccc2)cc1	-2.24% (inactive)	
CNC(=O)c1sc(NCc2ccccc2OC)nc1C	-19.7% (inactive)	
COc1ccc(N2CCN(C(=O)CSc3ncnc4c3cnn4-c3ccc(OC)cc3)CC2)cc1	-1.71% (inactive)	
NC(=O)C1CCN(CC(O)CSc2ccc(F)cc2)CC1 (stereo not given)	0.977% (inactive)	
COC(=O)c1cc(S(=O)(=O)NCC2CCN(Cc3ccc(Cl)cc3)CC2)cn1C	11.4% (inactive)	
COc1ccc(CNC(=O)c2cc(C(=O)C3CC3)c[nH]2)cc1	19.2% (inactive)	
O=C(CSc1ccc(-c2ccc(Br)cc2)nn1)NCC1CCCO1 (stereo not given)	6.34% (inactive)	
CCc1cc(=O)oc2c(C)c(OCC(=O)NCCN3CCOCC3)ccc12	9.5% (inactive)	
CCC(CC)c1nnc(NC(=O)C2CCN(C(=O)c3ccco3)CC2)s1		39.8 µM (active)
O=S(=O)(c1ccccc1)c1nc(Cc2ccccc2)oc1N1CCOCC1		44.7 µM (active)
C=CCc1ccccc1OCC(=O)N/N=C/c1ccccc1OCC	-17.8% (inactive)	
CSCCC(NS(=O)(=O)c1ccc(C)cc1)C(=O)NCCc1c[nH]c2ccccc12 (stereo not given)	6.95% (inactive)	
CC(C)(C)NC(=O)C(c1ccc(Cl)cc1)N(CCO)C(=O)c1snc(C(N)=O)c1N (stereo not given)	3.24% (inactive)	
Cc1ccc(CNC(=O)CCC(=O)N2CC(C)Sc3ccccc32)cc1 (stereo not given)	23.4% (inactive)	
CCC(C)C(NC(=O)C1CCC(=O)N1C(=O)OCc1ccccc1)C(=O)NC(C(=O)N1CCCC1C(N)=O)C(C)CC (stereo not given)	18.8% (inactive)	
CCCOC(=O)Nc1sc2c(c1C(=O)OCC)CCC2		14.1 µM (active)
CCCN1CC=C2C(C#N)=C(N)C(C#N)(C#N)C(c3cc(OC)ccc3OC)C2C1 (stereo not given)	-12.4% (inactive)	
CCC(C)NC(=O)c1ccccc1NC(=O)c1ccccc1N(C)S(C)(=O)=O (stereo not given)	17.5% (inactive)	

SMILES	largest response in the series, negative = inhibition	Potency
S=C(Nc1ccc(Br)cc1)NC1CCN(Cc2ccccc2)CC1	5.78% (inactive)	
CCOC(=O)c1c(S(=O)(=O)Nc2cccc(Cl)c2)c(C)n(C)c1C	17.3% (inactive)	
COc1ccc(CCNC(=O)C(=O)NCC2OCCN2S(=O)(=O)c2ccc(OC)c(C)c2)cc1 (stereo not given)	8.83% (inactive)	
COc1ccc(C)cc1NC(=S)N1CCOCC1	3.26% (inactive)	
CC(=O)NC(CC(=O)Nc1nc(-c2ccccc2)c(C(C)=O)s1)c1ccccc1 (stereo not given)	2.16% (inactive)	
CC(C)C[C@H]1CN=C(Nc2ccccc2)N1CC1CCCCC1	6.04% (inactive)	
CC(C)(C)NCC(O)COc1cccc2[nH]c(=O)[nH]c12 (stereo not given)	6.07% (inactive)	
Cc1ccc(CC2CC(=O)N(c3nc(C)cc(C)n3)C2=O)cc1 (stereo not given)	0.267% (inactive)	
CCOc1ccc2nc(NCCNS(=O)(=O)c3ccccc3)c(C#N)cc2c1		79.4 µM (active)
CCn1c(SCC(=O)Nc2ccc(Br)cc2)nc2sc3c(c2c1=O)CCN(C)C3	2.9% (inactive)	
O=C(Nc1nnc(C2=COCCO2)o1)c1ccc([N+](=O)[O-])s1	5.3% (inactive)	
CC(=O)c1cc2c(cc1NC(=O)Cn1nc(-c3ccc(F)cc3)ccc1=O)OCO2	8.25% (inactive)	
CCCCn1c(N)c(N(CC)C(=O)c2ccccc2C(F)(F)F)c(=O)[nH]c1=O	6.91% (inactive)	
C#CC(C)(C)NC(=O)c1cnc(-c2ccccc2)nc1-c1ccccc1	8.13% (inactive)	
Cc1cc(NC(=O)CCC(=O)N(CC(=O)NCC2CCCO2)c2ccccc2)no1 (stereo not given)	-5.59% (inactive)	
Cn1c(SCC(=O)N2CCCC2)nnc1-c1cccs1	5.11% (inactive)	
CCCCOC(=O)CNc1nnc(SCC(=O)OCC)[nH]c1=O		20 µM (active)
CSc1nsc(SC)c1NC(=O)OC1CCCCC1		56.2 µM (active)
CCCCOc1ccc(C(C)(O)CCN2CCOCC2)cc1 (stereo not given)	6.22% (inactive)	
CC[C@H](C)[C@H](NC(=O)[C@H](Cc1ccc(O)cc1)NC(=O)[C@@H](NC(=O)[C@H](CCCN=C(N)N)NC(=O)[C@@H](N)CC(=O)O)C(C)C)C(=O)N[C@@H](Cc1cnc[nH]1)C(=O)N1CCC[C@H]1C(=O)N[C@@H](Cc1ccccc1)C(=O)O	-1.37% (inactive)	
COc1ccc(OCC(=O)NNC(=O)c2ccc(-c3ccccc3)cc2)cc1	-6.16% (inactive)	
Cn1cccc1-c1nc2ccccc2n1C	1.06% (inactive)	
Cn1c(=O)c([N+](=O)[O-])c(Oc2ccccc2)c2ccccc21		20 µM (active)
COc1ccccc1CN1CCN(Cc2cc(OC)c(OC)cc2OC)CC1		79.4 µM (active)

SMILES	largest response in the series, negative = inhibition	Potency
CCOC(OCC)OCC	-10.1% (inactive)	
COc1ccc2cc1Oc1ccc(cc1)C[C@H]1c3cc(c(OC)cc3CCN1C)Oc1c(O)c(OC)cc3c1[C@H](C2)N(C)CC3	1.93% (inactive)	
O=C(c1ccncc1)c1ccc([N+](=O)[O-])cc1	13.2% (inactive)	
COc1ccc(-c2cc(=O)oc3cc(OCC(=O)N[C@@H](Cc4c[nH]c5ccccc45)C(=O)O)ccc23)cc1	-17.5% (inactive)	
O=C(CN1C(=O)S/C(=C\c2ccccc2F)C1=O)NCCCn1ccnc1	16.3% (inactive)	
COc1ccc(C(=O)O/N=C(\N)c2ccccn2)cc1[N+](=O)[O-]	9.71% (inactive)	
O=C(Nc1ccc(C(=O)N2CCCCC2)cc1)c1cccc([N+](=O)[O-])c1	17.2% (inactive)	
C=CCn1c(C23CC4CC(CC(C4)C2)C3)n[nH]c1=S	14.6% (inactive)	
O=C(CSCC(=O)Nc1cccc([N+](=O)[O-])c1)Nc1ccccc1	7.95% (inactive)	
COc1ccc(C2(O)C(=O)Nc3ccccc32)cc1 (stereo not given)	5.11% (inactive)	
Cc1ccc(Cc2c(C)nc3nc(SCC(=O)NCCN4CCOCC4)nn3c2C)cc1	-2.31% (inactive)	
COc1cccc(NC(=O)C/C(C)=N/NC(=O)C2CCCCC2)c1	9.15% (inactive)	
O=C(CN1CCN(c2ccc(F)cc2)CC1)Nc1ccccc1	-1.74% (inactive)	
Cc1ccc(S(=O)(=O)N2CCC3(CC2)OCCO3)c(C)c1	19.7% (inactive)	
O=C(Nc1ccc(S(=O)(=O)NCC2CCCO2)cc1)c1ccc(F)cc1 (stereo not given)	10.5% (inactive)	
COC(=O)CC1=NN(c2nc(C)cc(C)n2)C(=O)C1		50.1 µM (active)
O=C(COC(=O)c1cccs1)Nc1ccccc1Cl	3.72% (inactive)	
COc1cc(NC(=S)N2CCCC(C)C2)c(OC)cc1Cl (stereo not given)		14.1 µM (active)
CCCc1nc2c(c(=O)c3ccccc3n2C)c(=O)n1-c1cc(C)cc(C)c1	-11.4% (inactive)	
COc1ccc(C)cc1NC(=O)c1[nH]c(C)c(C(C)=O)c1C	1.79% (inactive)	
Cn1c(CNc2nc(-c3ccccc3)cs2)nnc1SCC(=O)c1ccccc1	3.73% (inactive)	
CCOC(=O)C1=NOC(Cn2cc(C(C)=O)c(=O)[nH]c2=O)C1 (stereo not given)	15.9% (inactive)	
CCCCOC(=O)Cn1c(=N)n(CCN(CC)CC)c2ccccc21	8.57% (inactive)	
